{
  "source": "PubChem BioAssay",
  "key": {"[1]": {"test": "restoration of touch response, mutant HTT neurons – whole organism, C. elegans mechanosensory neurons, N-terminal huntingtin (AID 1599)", "details": "C. elegans polyQ-huntingtin mechanosensory neurons, stronger effect = higher value"}, "[2]": {"test": "blockers of cytochrome c efflux from mitochondria – biochemical, purified mitochondria (AID 1603);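 note: mouse liver mitochondria challenged with calcium chloride; signal normalized to the plate average as 100%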", "details": "stronger effect = lower value"}, "[3]": {"test": "polyglutamine aggregate formation blockers (AID 1604)", "details": "polyglutamine-induced protein aggregation inhibition assay; stronger effect = higher value; tested at 2.5 µM"}, "[4]": {"test": "glutamate transport activators, MN-1 cells, MN-1 cell line (AID 1612);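 note: tested at 1 µM final; 0% = mean of DMSO vehicle wells on each plate; positive means more glutamate uptake than control and negative means less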", "details": "MN-1 motor neuron cells, stronger effect = higher value"}, "[5]": {"test": "75Q-TubH aggregate inhibition, S. cerevisiae, yeast (AID 1616)", "details": "S. cerevisiae 75Q-TubH polyglutamine aggregation suppression; stronger effect = higher value"}, "[6]": {"test": "GFP-Q80 aggregate reduction, neuronal-like cells, cell-based, NGF-treated PC12, GFPQ80 (AID 1614);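 note: lower means fewer inclusions and 0 means no inclusions at all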", "details": "PC12 NGF-treated GFP-polyQ80 inclusion reduction"}, "[7]": {"test": "chitosan synthesis blockers in C. neoformans – flow cytometry, Cibacron Brilliant Red staining (AID 1347148; call rule not given here;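 note: compound exposure lasted three days at 37 degrees C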)", "details": "Cryptococcus neoformans chitosan, stronger effect = lower value; at 10 µM unless noted"}, "[8]": {"test": "viability loss in pontine glioma line – cell-based, JHH-DIPG-1, MIPE4.0, CellTiter-Glo, qHTS, dose response (AID 1347062; cut-off not given, nearly all actives have AC50 up to about 27 µM)", "details": "JHH-DIPG-1 viability, CellTiter-Glo ATP luminescence"}, "[9]": {"test": "viability loss in pontine glioma line – cell-based, SU-DIPG-IV, MIPE4.0, CellTiter-Glo, qHTS, dose response (AID 1347063);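 note: compound exposure lasted 48 hours before the viability readout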", "details": "CellTiter-Glo ATP luminescence"}, "[10]": {"test": "viability loss in pontine glioma line – cell-based, SU-DIPG-XXV, MIPE5.0, CellTiter-Glo, qHTS, dose response (AID 1347065; cut-off not given, nearly all actives have AC50 up to about 26 µM;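 note: cells exposed to compound for 48 hours before ATP readout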)", "details": "CellTiter-Glo ATP luminescence"}, "[11]": {"test": "growth inhibition of DIPG cells – cell-based, MIPE4.0 library, CellTiter-Glo luminescence, qHTS (AID 1347066);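 note: cells exposed to compound for 48 hours before readout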", "details": "SU-DIPG-VI viability, CellTiter-Glo ATP luminescence"}, "[12]": {"target": "6-phosphogluconate dehydrogenase, decarboxylating (Homo sapiens) (UniProt P52209)", "sequence (P52209 whole entry, looked up)": "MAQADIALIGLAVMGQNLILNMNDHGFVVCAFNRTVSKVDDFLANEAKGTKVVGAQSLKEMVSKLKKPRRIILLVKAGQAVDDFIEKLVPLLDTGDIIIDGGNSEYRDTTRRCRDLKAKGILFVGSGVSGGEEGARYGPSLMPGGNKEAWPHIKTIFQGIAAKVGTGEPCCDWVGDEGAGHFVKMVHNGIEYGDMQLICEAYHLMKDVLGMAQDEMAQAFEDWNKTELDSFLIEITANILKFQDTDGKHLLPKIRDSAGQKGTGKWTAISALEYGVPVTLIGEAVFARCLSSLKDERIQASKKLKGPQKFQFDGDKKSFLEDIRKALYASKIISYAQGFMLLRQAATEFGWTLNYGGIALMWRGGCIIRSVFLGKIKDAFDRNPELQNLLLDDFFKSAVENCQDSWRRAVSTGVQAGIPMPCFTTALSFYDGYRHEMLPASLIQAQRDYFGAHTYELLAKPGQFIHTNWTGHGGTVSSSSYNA", "test": "inhibition of human phosphogluconate dehydrogenase – biochemical, recombinant enzyme, NADPH absorbance, primary screen (AID 1159550;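 active = at least 20% inhibition of 6-phosphogluconate dehydrogenase activity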)", "details": "recombinant 6PGD, NADPH absorbance 341 nm; at 10 µM; stronger effect = higher value"}},
  "note": "Results filed as inconclusive are left out. For some assays here: Entries with a potency or affinity are not part of this list. Active and inactive are the calls of the source. Unless noted, no cut-off is given here; in the data, nearly all actives have AC50 up to about 30 µM.",
  "data": [
    {"smiles": "Clc1cc(Cl)c(OCC#CI)cc1Cl", "values": [
      {"measurement": "rescue above control", "setting": "[1]", "value": 11},
      {"measurement": "cytochrome c release ratio", "setting": "[2]", "value": 8.98},
      {"measurement": "inhibition of aggregation", "setting": "[3]", "value": 58.5, "unit": "%"},
      {"measurement": "glutamate uptake change", "setting": "[4]", "value": 15.9, "unit": "%"},
      {"measurement": "aggregation suppression score", "setting": "[5]", "value": -0.184}
    ]},
    {"smiles": "CCOc1ccccc1OCC1CNCCO1", "note": "(configuration not stated)", "values": [
      {"measurement": "rescue above control", "setting": "[1]", "value": -3.95},
      {"measurement": "cytochrome c release ratio", "setting": "[2]", "value": 1.06},
      {"measurement": "inhibition of aggregation", "setting": "[3]", "value": 12.9, "unit": "%"},
      {"measurement": "glutamate uptake change", "setting": "[4]", "value": 20.1, "unit": "%"},
      {"measurement": "inclusion score", "setting": "[6]", "value": 2},
      {"measurement": "aggregation suppression score", "setting": "[5]", "value": 1.38}
    ]},
    {"smiles": "O=C1NCN(c2ccccc2)C12CCN(CCCC(c1ccc(F)cc1)c1ccc(F)cc1)CC2", "values": [
      {"measurement": "fold fluorescence", "setting": "[7]", "value": "5.05 [at 105.1 µM] (inactive)"}
    ]},
    {"smiles": "Cc1c(-c2ccc(O)cc2)n(Cc2ccc(OCCN3CCCCCC3)cc2)c2ccc(O)cc12", "values": [
      {"measurement": "outcome", "setting": "[8]", "value": "inactive"},
      {"measurement": "outcome", "setting": "[9]", "value": "inactive"},
      {"measurement": "AC50", "setting": "[10]", "value": "20.9 µM (active)"},
      {"measurement": "outcome", "setting": "[11]", "value": "inactive"}
    ]},
    {"smiles": "CCCn1cnc2c1c(=O)n(CCCCC(C)=O)c(=O)n2C", "values": [
      {"measurement": "inhibition", "setting": "[12]", "value": "-7.06% (inactive)"}
    ]}
  ]
}
